Source: PubChem (National Center for Advancing Translational Sciences (NCATS))
HT1080-NT tox = qHTS for induction of synthetic lethality in tumor cells producing 2HG: qHTS for the HT-1080-NT fibrosarcoma cell line. 1.6% of 360,000 active. HT-1080-NT fibrosarcoma viability, CellTiter-Glo ATP luminescence, 48 h. AID 686970, 2013. Potency, µM (doses to about 46.1 µM), most hits filed as cytotoxic;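 also: NT is the 2HG producing partner of a matched IDH1 knockdown line; nearly all actives have a fitted effect of over 55% in size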
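Luminescent CellTiter-Glo readout after 48 hours of compound exposure at 37 degrees C defined viability of HT-1080-NT cells. Activity was normalized to DMSO wells and cell-free media wells; concentration-response curves were fitted and assigned curve classes.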
HT1080 IDH1KD tx = qHTS for induction of synthetic lethality in tumor cells producing 2HG: qHTS for the HT-1080-IDH1KD cell line; 2% of 360,000 active; Potency, µM (titrated, usually from 46.1 µM), most hits filed as cytotoxic; AID 686971, 2013; HT-1080 IDH1 knockdown viability, ATP luminescence, 48 h
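Assay cells: HT-1080 with IDH1 knockdown, 750 per well, RPMI/5% FBS. Exposure: 48 h at 37 °C following 2 h pre-incubation. Read: CellTiter-Glo luminescence; fitted concentration-response, curve class assigned.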
KB-V1 cytotox = qHTS assay for MDR1-selective chemotherapeutics: Primary screen using the drug-selected MDR subline cells KB-V1. KB-V1 MDR cells viability, CellTiter-Glo, 72 h. Potency, µM (top dose mostly 46.1 µM), usual class: cytotoxic. 3.4% of 400,000 active. AID 1347076, 2019; also: nearly all actives have a fitted effect of over 60% in size
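Drug-selected KB-V1 cells, grown in DMEM lacking phenol red with 10% FBS, receive compound titrations; after three days at 37 degrees C, surviving cell ATP is quantified by CellTiter-Glo luminescence and responses normalized and curve-fitted.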
SW480 rereplic = A quantitative high throughput screen for small molecules that induce DNA re-replication in SW480 colon adenocarcinoma cells | 1.8% of 340,000 active | Potency, µM (highest dose often 46.1 µM), hits mostly activators | SW480 DNA re-replication, Hoechst DNA content imaging, 48 h | AID 624297, 2012; also: nearly all actives have a fitted effect of over 55% in size
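Cells (250 per well) received 23 nL compound or DMSO by pin tool and were kept 48 hr at 37 C, 5% CO2. Nuclei were then stained with Hoechst for 40 min and scanned for DNA content.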
MCF10A rereplic = A quantitative high throughput screen for small molecules that induce DNA re-replication in MCF 10a normal breast cells; 2.9% of 350,000 active; AID 624296, 2012; Potency, µM (top dose mostly 46.1 µM), most hits filed as activators; MCF 10A DNA re-replication, Hoechst nuclear intensity, 48 h; also: nearly all actives have a fitted effect of over 50% in size
KB-3-1 tox = qHTS assay for MDR1-selective chemotherapeutics: Primary screen using the parental adenocarcinoma cell KB-3-1; KB-3-1 viability, CellTiter-Glo ATP luminescence, 72 h; Potency, µM (top dose mostly 46.1 µM), most hits filed as cytotoxic; 1.4% of 400,000 active; also: nearly all actives have a fitted effect of over 60% in size
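KB-3-1 cells, DMEM (no phenol red) + 10% FBS; compound by pin transfer, 72 h, 37 °C. Readout: CellTiter-Glo luminescence after 10 min. Data normalized, curve-fitted.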
Numbers stand for hits; – = inactive; ? = inconclusive; · = not tested or not shown; [ ] = another dose, or the depositor's remark. In the library only some 7.9% were active in any assay of this set; here they are far more common. Calls follow the shape of the dose curve; as a rule, active = well fitted curve in the direction sought with a large enough effect; inconclusive = small, poorly fitted or top-dose-only effect, or another doubt; inactive = no such curve, though single readings can be large; an effect the other way counts as inactive or inconclusive.

SMILES | HT1080-NT tox | HT1080 IDH1KD tx | KB-V1 cytotox | SW480 rereplic | MCF10A rereplic | KB-3-1 tox
CCOC(=O)c1cnc2c(-c3ccccc3)cnn2c1C | – | ? | – | – | – | –
C[C@@]12C(=O)Nc3ccc(Cl)cc3C(=O)N1[C@H]1c3ccccc3OC[C@@H]1[C@@H]2c1ccccc1 | – | – | – | – | ? | ?
C=CCOc1c(OC)cc(/C=N/Nc2cccc(C(=O)O)c2)c(Br)c1Br | ? | ? | – | 2.1µM | 21µM | –
CCOc1ccccc1NC(=S)NC(=O)CCCOc1ccc(Cl)cc1Cl | 11.2µM | ? | – | – | – | –
O=C(CCc1ccccc1)NC(=S)Nc1cccc(C(=O)O)c1 | – | – | – | – | – | –
COc1cccc(C(=O)N/N=c2\sc3ccccc3n2C)c1 | – | – | ? | · | – | –
O=S(=O)(c1ccc(Cl)nc1)N1CCOCC1 | – | – | ? | ? | – | –
COc1ccc2nc3c(nc2c1)CCCC3 | – | – | – | – | – | –
Cc1oc(-c2ccccc2F)nc1CS(=O)(=O)CC(=O)N1CCN(c2ccc(Cl)cc2)CC1 | · | · | – | · | · | 16.4µM
CCOc1ccc(-c2nc(N)ncc2Oc2ccc(OC)cc2)c(O)c1 | 23.1µM | ? | ? | – | ? | –
O=C(Nc1ccc(N2CCOCC2)cc1)c1ccc([N+](=O)[O-])o1 | 7.31µM | 5.17µM | ? | 1.3µM | 4.61µM | –
COc1ccccc1NCC(=O)N/N=C(\C)c1cccs1 | – | – | – | – | – | –
Cc1ccc(C(O)CCc2ccc(N)cc2)cc1 (stereo not given) | – | – | – | – | – | –
Cc1cc([N+](=O)[O-])c2[nH]c(C(=O)N/N=C/c3ccccc3C(=O)O)c(-c3ccccc3)c2c1 | – | – | 4.11µM | ? | ? | –
O=C(O)c1c(-c2ccc(Cl)cc2)cn2ccccc12 | – | – | – | 18µM | ? | –
COc1ccc(CCNC(=O)c2cc3c(=O)n4cccc(C)c4nc3n(CC3CCCO3)c2=N)cc1 (stereo not given) | – | – | – | 8.2µM | 9.2µM | –
Cc1csc(SCc2nc3sc4c(c3c(=O)[nH]2)CCC4)n1 | – | – | 5.17µM | – | – | –
COc1ccc2c(c1)[nH]c1c(=O)n(Cc3ccco3)cnc12 | ? | ? | 14.6µM | – | – | ?
COc1ccc(C(=O)C[n+]2cccc(C(N)=O)c2)cc1 | – | – | – | – | – | –
O=C(Cc1ccccc1[N+](=O)[O-])NCC1(c2cccc3c2OCO3)OCCO1 | – | – | 18µM | – | – | –
CCOC(=O)N1CCC(NC(=O)c2cc(COc3ccccc3SC)on2)CC1 | – | ? | 9.2µM | – | – | –
S=C(Nc1cc(Cl)ccc1Cl)Nn1cnnc1 | – | – | – | – | – | –
COc1cc(C=C(C#N)C(=O)c2ccccc2)cc(OC)c1OC | – | – | – | · | · | –
COC(=O)c1nc(N)sc1-c1ccc(OC)cc1 | – | – | ? | – | ? | –
N=c1n(CCN2CCCC2)c2ccccc2n1CC(O)c1ccc(Cl)c(Cl)c1 (stereo not given) | ? | ? | – | ? | 23µM | –
